Source: PubChem BioAssay (NCI)
Compounds without any hit were thinned out: in the full panel of roughly 83,000, 20% have a hit.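 Treatment: one concentration, 48 hours, 96-well format. Scoring: percent growth, with anything below 10 considered active.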 A number with no mark means an inactive call. Activity calls are given as the source filed them.

Tests used:
Experiment in all cases: NCI-60 one-dose screen, 48 h (100 = growth as untreated, 0 = no growth, -100 = all killed)
Conditions in all cases: 10 µM unless noted
SK-MEL-2 melanoma = tested on: SK-MEL-2 melanoma
EKVX NSCLC = tested on: EKVX NSCLC
SN12C renal = tested on: SN12C renal
UO-31 renal = tested on: UO-31 renal
TK-10 renal = tested on: TK-10 renal
ACHN renal = tested on: ACHN renal
CAKI-1 renal = tested on: CAKI-1 renal
A498 renal = tested on: A498 renal
CCRF-CEM leukemia = tested on: CCRF-CEM leukemia
MOLT-4 leukemia = tested on: MOLT-4 leukemia

Compound | growth (SK-MEL-2 melanoma) | growth (EKVX NSCLC) | growth (SN12C renal) | growth (UO-31 renal) | growth (TK-10 renal) | growth (ACHN renal) | growth (CAKI-1 renal) | growth (A498 renal) | growth (CCRF-CEM leukemia) | growth (MOLT-4 leukemia)
COc1ccc(C(=O)/C=C/c2c[n+](=O)c3ccc(F)cc3n2[O-])cc1 | 112% | 92% | 96.2% | 87.8% | 106% | 102% | 95.2% | 109% | 95.9% | 107%
Nc1ccc2c(c1)C(=O)NC2=O | 117% | 112% | 94.9% | 70.8% | 118% | 99.3% | 99.6% | 119% | -49.6% (active) | 105%
C/C(=C(/c1ccc(O)cc1)c1ccc(OCCN(C)C)cc1)c1ccccc1 | 92.3% | 83.6% | 84% | 65% | 81.5% | 89.2% | 84.9% | 102% | 94.3% | 32.8%
COC1=CC(=O)C(OC)=C(OC)C1=O | 99.3% | 98.6% | 101% | 104% | 115% | 111% | 95.4% | 88.2% | 31.9% | -7.34% (active)
COc1cnc2c(c1)C(=O)c1c-2n(CCCBr)c(=O)c2cc([N+](=O)[O-])ccc12 | 6.39% (active) | 34.2% | -15.3% (active) | -10.8% (active) | 36.5% | 3.87% (active) | 2.8% (active) | -29.8% (active) | 8.19% (active) | 7.84% (active)
Oc1ccc(Nc2nccc(-c3ccc4ccccc4c3)n2)cc1 | 9.62% (active) | 58.1% | 32.4% | 29% | 49.4% | 42.8% | 27.2% | 21.8% | 9.76% (active) | 14.8%
CC[C@H](Nc1nc(N)nc(C)c1C#N)c1nc2cccc(NCc3ccc(C(=O)NO)cc3)c2c(=O)n1-c1ccccc1 | 27.8% | 35.6% | 11.4% | 4.77% (active) | 1.89% (active) | 4.61% (active) | 13.2% | -38.6% (active) | 0.318% (active) | 0.225% (active)
CC/C=C\C[C@H](O)C/C=C1/C(=O)C=C[C@@H]1C/C=C\CCCC(=O)NC | 16.1% | 23.8% | -3.66% (active) | -76.8% (active) | -8.31% (active) | -86.1% (active) | 4.85% (active) | 56.1% | -14.6% (active) | -14.1% (active)
COc1ccc2c(c1)C(=O)/C(=C/c1cccc(OCC(=O)Nc3nc4c(s3)CCCC4)c1)O2 | -67.3% (active) | -72.6% (active) | 28.7% | -78.2% (active) | -69.6% (active) | -73.4% (active) | -83.5% (active) | 92% | -0.645% (active) | -47.8% (active)
C=C1CC2(OC1=O)C(=O)N(CCCCCCCN1C(=O)C3(CC(=C)C(=O)O3)c3ccccc31)c1ccccc12 (stereo not given) | 61.2% | 88.4% | -50.9% (active) | -24.6% (active) | 45.2% | 15.8% | 40.3% | 53.5% | -14.8% (active) | 3.14% (active)
CN(C)C(=O)c1cc2cnc(Nc3ccc(-c4csc5c(=O)cc(N6CCNCC6)oc45)cc3)nc2n1C1CCCC1 | 33.6% | 40.2% | 24.2% | -10% (active) | 26.6% | 16% | 43.2% | -7.2% (active) | 1.39% (active) | 4.52% (active)
Cn1c2ccccc2c2c3c(c4c5ccccc5[nH]c4c21)C(=O)N(N)C3=O | 99.7% | 77.3% | 52.2% | 34.8% | 82.5% | 14.2% | 30.7% | 60% | 26.4% | 21.1%
Cc1[nH]n(-c2ccccc2)c2nc3nncc3c(-c3ccc(Cl)cc3)c12 | 123% | 97% | 93.1% | 96.6% | 112% | 104% | 90.3% | 102% | 89.7% | 101%
COC(=S)SCN(CSC(=S)OC)c1ccc(Cl)cc1 | 106% | 70.3% | 80.7% | 66.5% | 109% | 75.3% | 62.8% | 86.8% | 77.7% | 81.7%
Cc1cc(-c2nc3ccccc3s2)ccc1NC(=O)COc1ccc(Cl)cc1 | 104% | 78.9% | 88.3% | 69% | 53.7% | 95.5% | 84.5% | 106% | 106% | 94.5%
O=C1c2cccnc2C(=O)c2c1c(C(=O)OCCN1CCCCC1)c1ccccn21 | -45.4% (active) | 4.44% (active) | -68.8% (active) | -12.7% (active) | -14.3% (active) | -66% (active) | 2.16% (active) | 47.3% | -8.77% (active) | -19.1% (active)
C[C@H](CCC(=O)O)[C@H]1CC[C@H]2[C@@H]3CC[C@@H]4/C(=C\c5ccco5)C(=O)/C(=C\c5ccco5)C[C@]4(C)[C@H]3CC[C@]12C | 73.2% | 79.1% | 56.3% | 49.6% | 109% | 46.6% | 55.6% | 115% | 0.613% (active) | 0.809% (active)
CCCCCCCCCCCCCCCC(=O)OCC1OC(n2cnc3c(=S)nc(N)[nH]c32)C(OC(=O)CCCCCCCCCCCCCCC)C1OC(=O)CCCCCCCCCCCCCCC (stereo not given) | 54.7% | 48.6% | 84.2% | 50% | 35.7% | 75% | 49.4% | 116% | 15.9% | -24% (active)
O=C1c2cc3c(cc2-c2c1c1cc(F)c(F)cc1c(=O)n2C[C@H](O)CO)OCO3 | -26% (active) | 14.7% | -12.6% (active) | -56.8% (active) | -27.6% (active) | -61.5% (active) | -4.95% (active) | -79.4% (active) | -10.9% (active) | -26% (active)
N#Cc1c(N)nc(N)nc1Nc1ccc(Br)cc1 | 91.1% | 44.1% | 85.1% | 65.6% | 125% | 89% | 80.1% | 106% | 61.1% | 76.5%
O=C1CCc2c(sc3[nH]c(=S)n(Cc4ccccc4)c(=O)c23)C1 | -15.4% (active) | 13.9% | 7.15% (active) | -4.69% (active) | 29.6% | 21.8% | 24.1% | 57.6% | 4.68% (active) | 28.8%
COc1cc(C#N)cc(OC)c1OCCN(CCOc1c(OC)cc(C#N)cc1OC)S(=O)(=O)c1ccc(C)cc1 | 75% | 108% | 111% | 45.5% | 140% | 97.5% | 109% | 107% | 103% | 97.6%
COC(=O)[C@H](C(C)C)n1c(=O)c2cc(OC)c(OC)cc2c2cnc3[nH]ccc3c21 | 89.7% | 47.5% | 43.5% | 22% | 51.1% | 34% | 30.5% | -40.3% (active) | 39% | 1.15% (active)
CC[C@]12C=CCN3CC[C@@]4(c5ccc(OC)cc5N(C)[C@H]4[C@@](O)(C(=O)OC)[C@@H]1OC(=O)CCC(=O)N[C@@H](Cc1c[nH]c4ccccc14)C(=O)OC)[C@@H]32 | 54.4% | 93.3% | 71.5% | 83% | 87.4% | 93% | 108% | 83.4% | 28.9% | -35.5% (active)
NC(N)=Nc1ccc(S(=O)(=O)O)cc1 | 107% | 110% | 90.8% | 94.6% | 108% | 93% | 115% | 97.8% | 108% | 85.2%
COc1ccc(-n2cc(-c3ccccc3)c3c(SCC(=O)N/N=C/c4ccc([N+](=O)[O-])cc4)ncnc32)cc1 | 98.1% | 97% | 102% | 79.4% | 108% | 105% | 89.7% | 108% | 104% | 108%
CCN(CC)CC(C)Nc1ccc([N+](=O)[O-])c2sc3ccccc3c(=O)c12 (stereo not given) | 26.8% | 34.5% | 37.2% | 0.595% (active) | 49.5% | 7.58% (active) | 18.1% | 29.8% | 15.2% | -24% (active)
